# Records with an inconclusive call do not appear. Active and inactive are the calls of the source. Unless noted, the limit is not given here; nearly all actives have AC50 up to about 26 µM.
# Experiments:
# [1] = growth inhibition of DIPG glioma cells, dose response, cell-based, SU-DIPG-XVII, MIPE5.0, CellTiter-Glo, qHTS (AID 1347060); details: SU-DIPG-XVII viability, CellTiter-Glo ATP luminescence;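 as to AC50: cells exposed to compound for 48 hours before viability readout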
# [2] = growth inhibition of DIPG glioma cells, dose response, cell-based, SU-DIPG-XIII, MIPE5.0, CellTiter-Glo, qHTS (AID 1347064; cut-off not given, nearly all actives have AC50 up to about 23 µM;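 as to AC50: cells exposed to compound for 48 hours before the viability read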); details: SU-DIPG-XIII viability, CellTiter-Glo ATP luminescence
# [3] = viability loss in pontine glioma line – cell-based, SU-DIPG-XXV, MIPE5.0, CellTiter-Glo, qHTS, dose response (AID 1347065); details: CellTiter-Glo ATP luminescence;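 also: cells exposed to compound for 48 hours before ATP readout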
# [4] = SU-DIPG-VI glioma cell viability, MIPE4.0 library, CellTiter-Glo luminescence, qHTS (AID 1347066; cut-off not given, nearly all actives have AC50 up to about 30 µM;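 also: cells exposed to compound for 48 hours before readout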); details: CellTiter-Glo ATP luminescence
# [5] = JHH-DIPG-1 glioma cell viability, MIPE5.0 library, CellTiter-Glo luminescence, qHTS (AID 1347067); details: JHH-DIPG-1 glioma viability, CellTiter-Glo ATP luminescence;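 also: cells exposed to compound for 48 hours before readout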
# [6] = growth inhibition of DIPG glioma cells, dose response, cell-based, SU-DIPG-XIII, MIPE4.0, CellTiter-Glo, qHTS (AID 1347061; cut-off not given, nearly all actives have AC50 up to about 37 µM;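 also: cells exposed to compound for 48 hours before readout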); details: SU-DIPG-XIII viability, CellTiter-Glo ATP luminescence
# [7] = growth inhibition of DIPG glioma cells, dose response, cell-based, SU-DIPG-IV, MIPE4.0, CellTiter-Glo, qHTS (AID 1347063; cut-off not given, nearly all actives have AC50 up to about 30 µM;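 also: compound exposure lasted 48 hours before the viability readout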); details: SU-DIPG-IV viability, CellTiter-Glo ATP luminescence
# [8] = SU-DIPG-XXV glioma cell viability, MIPE5.0 library, qHTS (AID 1347068; cut-off not given, nearly all actives have IC50 up to about 30 µM;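 as to IC50: cells exposed to compound for 48 hours before viability readout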)
# [9] = target: ATP-dependent translocase ABCB1 (Homo sapiens) (UniProt P08183); experiment: MDR1 (ABCB1) efflux transporter inhibition, cell-based (AID 377; in the data active = fluorescence slope change above about 50%); details: MDR1-expressing cells, fluorescent substrate accumulation slope; stronger effect = higher value; concentration not given here
# Sequence of ATP-dependent translocase ABCB1 (Homo sapiens) (P08183 whole entry, looked up): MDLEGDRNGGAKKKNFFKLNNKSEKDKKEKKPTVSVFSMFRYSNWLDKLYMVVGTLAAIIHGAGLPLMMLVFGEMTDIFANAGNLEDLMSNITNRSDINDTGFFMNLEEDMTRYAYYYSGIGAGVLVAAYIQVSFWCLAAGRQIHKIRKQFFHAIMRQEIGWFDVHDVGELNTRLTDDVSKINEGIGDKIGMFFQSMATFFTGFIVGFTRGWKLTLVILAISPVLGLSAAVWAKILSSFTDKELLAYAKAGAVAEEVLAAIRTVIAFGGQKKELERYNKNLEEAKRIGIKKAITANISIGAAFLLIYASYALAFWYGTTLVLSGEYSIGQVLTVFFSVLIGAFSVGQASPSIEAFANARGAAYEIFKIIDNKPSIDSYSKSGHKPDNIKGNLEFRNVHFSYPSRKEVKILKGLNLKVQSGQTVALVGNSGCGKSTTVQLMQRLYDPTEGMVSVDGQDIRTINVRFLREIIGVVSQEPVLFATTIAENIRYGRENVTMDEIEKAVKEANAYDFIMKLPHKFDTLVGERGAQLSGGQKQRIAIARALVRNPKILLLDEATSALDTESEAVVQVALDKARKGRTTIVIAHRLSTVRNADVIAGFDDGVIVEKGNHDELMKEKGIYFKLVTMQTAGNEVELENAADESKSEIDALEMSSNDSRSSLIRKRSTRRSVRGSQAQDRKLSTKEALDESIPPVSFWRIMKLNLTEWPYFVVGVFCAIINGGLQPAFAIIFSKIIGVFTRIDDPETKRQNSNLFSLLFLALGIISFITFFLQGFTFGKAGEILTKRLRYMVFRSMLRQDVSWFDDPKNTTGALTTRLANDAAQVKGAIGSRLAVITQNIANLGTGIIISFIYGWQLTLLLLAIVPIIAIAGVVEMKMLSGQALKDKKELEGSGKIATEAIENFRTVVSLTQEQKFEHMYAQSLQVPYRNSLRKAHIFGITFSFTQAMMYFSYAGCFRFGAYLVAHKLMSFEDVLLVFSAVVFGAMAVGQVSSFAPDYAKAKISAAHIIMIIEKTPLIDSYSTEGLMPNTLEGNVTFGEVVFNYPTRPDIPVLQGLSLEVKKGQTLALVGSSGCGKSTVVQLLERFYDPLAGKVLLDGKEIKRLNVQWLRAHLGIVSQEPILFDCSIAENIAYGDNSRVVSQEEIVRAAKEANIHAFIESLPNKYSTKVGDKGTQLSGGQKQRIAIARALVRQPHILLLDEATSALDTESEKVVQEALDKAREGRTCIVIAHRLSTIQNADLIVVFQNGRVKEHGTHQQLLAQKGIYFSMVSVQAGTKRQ
# [10] = reducers of polyQ inclusions in PC12 cells, cell-based, NGF-treated PC12, GFPQ80 (AID 1614); details: PC12 NGF-treated GFP-polyQ80 inclusion reduction;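 also: lower means fewer inclusions and 0 means no inclusions at all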
# [11] = inhibitors of Cryptococcus chitosan production, flow cytometry, Cibacron Brilliant Red staining (AID 1347148; call rule not given here;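 also: compound exposure lasted three days at 37 degrees C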); details: Cryptococcus neoformans chitosan, stronger effect = lower value; at 10 µM unless noted
smiles,measurement,setting,value
CCc1ccc(CCOc2ccc(CC3SC(=O)NC3=O)cc2)nc1 (stereo unspecified),outcome,[1],inactive
same,outcome,[2],inactive
same,outcome,[3],inactive
same,outcome,[4],inactive
same,outcome,[5],inactive
CS(=O)(=O)c1ccc(C2=C(c3ccccc3)C(=O)OC2)cc1,outcome,[1],inactive
same,outcome,[6],inactive
same,outcome,[7],inactive
same,outcome,[2],inactive
same,outcome,[3],inactive
same,outcome,[4],inactive
same,outcome,[5],inactive
same,outcome,[8],inactive
COc1ccc2c3c1O[C@H]1C[C@@H](O)C=C[C@@]31CCN(C)C2,fluorescence slope change,[9],9.8% (inactive)
same,inclusion score,[10],2
same,outcome,[6],inactive
same,outcome,[7],inactive
same,outcome,[4],inactive
CCN1CCN(C(=O)N[C@@H](C(=O)N[C@@H]2C(=O)N3[C@@H]2SC(C)(C)[C@@H]3C(=O)O)c2ccccc2)C(=O)C1=O,fluorescence slope change,[9],1.5% (inactive)
CN(C)CCC(c1ccc(Cl)cc1)c1ccccn1 (stereo unspecified),fluorescence slope change,[9],220% (active)
same,inclusion score,[10],2
CNCCC=C1c2ccccc2CCc2ccccc21,fluorescence slope change,[9],145% (active)
CC(=O)O[C@]1(C(C)=O)CC[C@H]2[C@@H]3C[C@H](C)C4=CC(=O)CC[C@]4(C)[C@H]3CC[C@@]21C,outcome,[7],inactive
same,outcome,[4],inactive
same,outcome,[5],inactive
same,outcome,[8],inactive
OC[C@H]1O[C@@H](Oc2cc(O)cc(/C=C/c3ccc(O)cc3)c2)[C@H](O)[C@@H](O)[C@@H]1O,outcome,[3],inactive
same,outcome,[4],inactive
same,outcome,[5],inactive
same,outcome,[8],inactive
C[C@H](CCC(=O)O)[C@H]1CC[C@H]2[C@@H]3[C@@H](O)C[C@@H]4C[C@H](O)CC[C@]4(C)[C@H]3CC[C@]12C,outcome,[1],inactive
same,outcome,[7],inactive
same,outcome,[3],inactive
same,outcome,[4],inactive
same,outcome,[5],inactive
same,outcome,[8],inactive
CC(=O)N=c1sc(S(N)(=O)=O)nn1C,fluorescence slope change,[9],65.4% (active)
same,inclusion score,[10],2
Cc1ccc(N(CC2=NCCN2)c2cccc(O)c2)cc1,fluorescence slope change,[9],72.4% (active)
same,inclusion score,[10],2
same,outcome,[1],inactive
same,outcome,[6],inactive
same,outcome,[2],inactive
same,outcome,[3],inactive
same,outcome,[4],inactive
same,fold fluorescence,[11],4.52 [at 177.7 µM] (inactive)
CC[C@H](C)C(=O)O[C@H]1CCC=C2C=C[C@H](C)[C@H](CC[C@@H]3C[C@@H](O)CC(=O)O3)[C@H]21,AC50,[1],6.61 µM (active)
same,AC50,[5],23.5 µM (active)
Nc1ccn([C@@H]2O[C@H](CO)[C@@H](O)C2O)c(=O)n1 (stereo partly specified),AC50,[1],0.263 µM (active)
same,outcome,[6],inactive
same,outcome,[2],inactive
same,outcome,[3],inactive
same,outcome,[5],inactive
same,outcome,[8],inactive
C=CC1=C(C(=O)O)N2C(=O)[C@@H](NC(=O)/C(=N\O)c3csc(N)n3)[C@H]2SC1 (stereo in doubt),outcome,[7],inactive
same,outcome,[4],inactive
C[C@]12CC[C@@H]3c4ccc(O)cc4CC[C@H]3[C@@H]1CC[C@@H]2O,outcome,[2],inactive
same,outcome,[3],inactive
same,outcome,[4],inactive
same,fold fluorescence,[11],5.13 [at 183.6 µM] (inactive)
CC(CCc1ccccc1)NCC(O)c1ccc(O)c(C(N)=O)c1 (stereo unspecified),inclusion score,[10],2
CC(C)[N+]1(C)C2CCC1CC(OC(=O)C(CO)c1ccccc1)C2 (stereo unspecified),outcome,[7],inactive
same,outcome,[4],inactive
CCCC1O[C@@H]2C[C@H]3[C@@H]4CCC5=CC(=O)C=C[C@]5(C)[C@H]4[C@@H](O)C[C@]3(C)[C@]2(C(=O)CO)O1 (stereo partly specified),fluorescence slope change,[9],56.9% (active)
Cn1cc[nH]c1=S,fluorescence slope change,[9],21.6% (inactive)
same,inclusion score,[10],2
CCCCCCCCCCCC1=C(O)C(=O)C=C(O)C1=O,outcome,[6],inactive
same,AC50,[7],0.0526 µM (active)
same,outcome,[8],inactive
COc1c(C)c2c(c(O)c1C/C=C(\C)CCC(=O)O)C(=O)OC2,inclusion score,[10],1
same,AC50,[1],0.742 µM (active)
same,outcome,[4],inactive
same,fold fluorescence,[11],7.43 [at 156.1 µM] (inactive)
CC/C(=C(\c1ccccc1)c1ccc(OCCN(C)C)cc1)c1ccccc1,fluorescence slope change,[9],142% (active)
same,AC50,[1],17.1 µM (active)
same,AC50,[7],26.4 µM (active)
same,AC50,[2],13.5 µM (active)
same,AC50,[3],19.1 µM (active)
same,AC50,[4],23.5 µM (active)
same,AC50,[5],21.5 µM (active)
same,IC50,[8],17.1 µM (active)
same,fold fluorescence,[11],8.26 [at 134.6 µM] (inactive)
CN1C[C@H](C(=O)N[C@]2(C)O[C@@]3(O)[C@@H]4CCCN4C(=O)[C@H](Cc4ccccc4)N3C2=O)C[C@@H]2c3cccc4[nH]cc(c34)C[C@H]21,fluorescence slope change,[9],122% (active)
O=C(O)c1cccnc1C(=O)O,inclusion score,[10],2
O=c1cc(-c2ccc(O)cc2)oc2cc(O)cc(O)c12,inclusion score,[10],1.5
same,AC50,[1],16.6 µM (active)
same,AC50,[7],2.96 µM (active)
same,AC50,[2],16.6 µM (active)
COc1cc(CNC(=O)CCCC/C=C/C(C)C)ccc1O,outcome,[1],inactive
same,outcome,[6],inactive
same,outcome,[7],inactive
same,outcome,[4],inactive
same,outcome,[5],inactive
same,outcome,[8],inactive
same,fold fluorescence,[11],7.26 [at 163.7 µM] (inactive)
NCCc1cnc[nH]1,inclusion score,[10],2
same,outcome,[1],inactive
same,outcome,[6],inactive
same,outcome,[2],inactive
same,outcome,[3],inactive
same,outcome,[4],inactive
same,outcome,[5],inactive
same,outcome,[8],inactive
same,fold fluorescence,[11],5.22 [at 449.9 µM] (inactive)
O=c1cc(-c2ccccc2)oc2cc(O)c(O)c(O)c12,outcome,[6],inactive
same,outcome,[7],inactive
